Compound activity (PubChem)
Sampled rows, rich in hits. Any-hit rate of the full collection: about 4.7%.
D1 ag = agonists of human D1 dopamine receptor | HEK293 T-REx D1 cells, calcium flux, agonist mode | P21728 | AID 504660 | activation, % at 2 µM | hit rate 1% among 360,000
Target sequence (P21728 whole entry, looked up): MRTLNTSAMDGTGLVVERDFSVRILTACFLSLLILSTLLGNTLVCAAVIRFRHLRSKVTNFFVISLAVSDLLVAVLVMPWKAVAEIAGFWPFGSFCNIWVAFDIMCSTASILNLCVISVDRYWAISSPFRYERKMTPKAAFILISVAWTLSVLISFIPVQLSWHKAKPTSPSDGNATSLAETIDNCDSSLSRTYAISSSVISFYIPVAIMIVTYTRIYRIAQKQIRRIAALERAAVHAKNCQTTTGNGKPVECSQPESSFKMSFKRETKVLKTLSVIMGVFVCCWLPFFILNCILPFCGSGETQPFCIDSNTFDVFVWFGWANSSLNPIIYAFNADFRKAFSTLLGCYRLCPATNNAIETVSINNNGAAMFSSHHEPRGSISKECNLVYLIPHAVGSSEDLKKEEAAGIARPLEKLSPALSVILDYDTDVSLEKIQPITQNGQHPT
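Tetracycline-induced HEK293 TREx D1 cells, force-coupled to calcium signalling, were dye-loaded with a no-wash calcium kit. Compound was pin-added after a 10 s baseline. Fluorescence was read kinetically at 1 cycle/s for 180 s, with calcium rises flagged as agonism.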
D1 potentiator = potentiators of human D1 dopamine receptor; HEK293 TREx D1 cells, calcium flux, dopamine EC20 potentiation; potentiation, % at 10 µM; P21728; hit rate 0.036% among 360,000; in the data active = potentiation above about 30%
TRHR enhancer = TRH receptor (human) allosteric enhancement | enhancement, % at 2 µM | hit rate 0.66% among 360,000 | AID 493056 | TRHR cells, fluo-8 calcium fluorescence, EC20 TRH enhancement | P34981; in the data active = enhancement above about 30%
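Enhancer read-out: after compound pinning and an initial kinetic agonist-mode read, an EC20 of TRH (10 nM final) was injected and fluo-8 calcium signal (Ex 480/Em 530) followed at 1 s/cycle for 100 cycles in TRHR-expressing cells.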
D1 antagonist = human D1 dopamine receptor antagonism; activity change, negative = inhibition, % at 10 µM; hit rate 3.2% among 360,000; HEK293 TREx D1 cells, calcium flux, dopamine EC80; hits give low values; P21728; in the data active = activity change below about -30%
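HEK293 T-REx cells expressing inducible, force-coupled D1 receptor; no-wash Ca dye, 30–90 min RT. Cmpd → 180 s read at 1 Hz → EC80 DA → 180 s read.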
TRHR ag = activates the human TRH receptor; TRHR cells, calcium flux fluo-8, FDSS agonist mode; P34981; hit rate 0.18% among 360,000; activation, % at 2 µM
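Steps: seed TRHR cells overnight; add fluo-8 no-wash Ca dye, RT 30 min–1.5 h; record 10 s baseline; pin-transfer compounds; monitor fluorescence 1 cycle/s for the agonist window. Calcium increases flag candidate agonists.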
Large screens that a line does not name were inactive. Cut-off read from the data, not from the text of the source, unless noted: active = activation above about 30%; inactive = the rest.

Cc1cc(C)c2c(N)c3cccc(C)c3nc2n1	D1 ag 54
Cc1cc(C)c2oc(-c3cccc(NC(=O)c4cc5ccccc5o4)c3)nc2c1	none
COc1cccc(NS(=O)(=O)c2ccc3[nH]cc(C(=O)N(C)C4CCCCC4)c(=O)c3c2)c1	none
CC1=CC2=NC(=O)/C(=C/c3coc4ccc(Cl)cc4c3=O)C(=N)N2O1	D1 ag 231.2, TRHR ag 184.8
CCOc1ccc(CC(=O)Nc2nnc3n2CCS3)cc1	none
Cc1cccc(Nc2nc(C#N)nc(NC3CCCC3)n2)c1	none
COc1ccc(N2CCN(C(=O)CNC(=O)c3ccco3)CC2)cc1	D1 antagonist -80
COc1ccc(NC(=S)NCc2cccnc2)cc1OC	none
COc1ccc(S(=O)(=O)N2c3ccccc3OCC2C(C)(C)C)cc1 (configuration not stated)	D1 antagonist -62.8
COc1ccc(NC(=O)c2cc3c([nH]c2=O)CC(c2ccccc2)CC3=O)cc1 (configuration not stated)	none
Cc1occc1C(=O)Nc1nnc(C(F)(F)F)s1	D1 antagonist -30
CCOC(=O)c1cnc2ccccc2c1Nc1cc(C(=O)O)ccc1C	TRHR enhancer 37
c1ccc(CNc2nc(N3CCN(Cc4ccccc4)CC3)nc3ccccc23)cc1	D1 antagonist -35
Cn1c(NCCc2ccccc2)cc(=O)n(C)c1=O	none
COc1ccc(N2CCN(C(=O)COC(=O)CCOc3ccc(C)cc3)CC2)cc1	D1 antagonist -31
COCCCN(C(=S)Nc1cc(Cl)cc(Cl)c1)C(C)c1ccncc1 (configuration not stated)	D1 antagonist -53
CCOC(=O)C1CCN(c2nc3ccccc3nc2C(C#N)C(=O)NCCc2ccccc2)CC1 (configuration not stated)	D1 antagonist -30
Cc1ccc(NC(=O)C(Cc2ccccc2)NS(=O)(=O)c2cccs2)cc1Cl (configuration not stated)	D1 antagonist -41.5
NC(=O)c1ccc(C(=O)N/N=C/c2cccc(Oc3ccccc3)c2)cc1	TRHR enhancer 35.7
Nc1nonc1-n1nnc(C(=O)N/N=C/c2cccc(Cl)c2)c1CSc1ccc(Cl)cc1	none
Cc1cccc(-n2nnnc2SCC(=O)Nc2ccc(N3CCN(C)CC3)cc2)c1	none
O=C1c2[nH]nc(-c3ccccc3O)c2C(c2cccc(OCc3ccccc3)c2)N1CCCO (configuration not stated)	none
CCCOc1ccc(CCc2n[nH]c(=S)n2-c2ccccc2)cc1	none
CCCNC(=S)Nc1ccc(S(N)(=O)=O)cc1	none
O=C(CSc1ccncc1)Nc1ccc2ccccc2c1	D1 antagonist -30.7
Cc1c(-c2ccccc2)nc2ccccc2c1C(=O)Oc1ccc([N+](=O)[O-])cc1	D1 antagonist -33
CCOc1cc(-c2ccc(OC(=O)c3ccccc3F)cc2)cc(=O)c2c(C)oc(C)c12	none
Cc1cc(C)c(Cn2c(=O)n(-c3ccccc3Cl)c(=O)c3c(C)c(C(=O)N(C)C)sc32)c(C)c1	none
Cc1ccccc1-c1noc(-c2ccccc2C(=O)NCC2CCCO2)n1 (configuration not stated)	D1 antagonist -30.3
CN1CCC(Oc2ccccc2Sc2ccccc2)CC1	D1 antagonist -63
O=C(NCC(c1ccco1)N1CCCC1)c1ccc(S(=O)(=O)Nc2ccc(F)cc2)cc1 (configuration not stated)	D1 ag 51 (no result: D1 potentiator)
Oc1ccccc1Nc1nc(NCc2ccccc2)c2ccccc2n1	none
O=C(N=c1ccn(-c2nc3ccccc3nc2NS(=O)(=O)c2ccccc2)cc1)c1ccccc1Cl	D1 ag 38, TRHR enhancer 39
